NCOA3 inh = inhibitors of human steroid receptor coactivator 3 (SRC3) | HEK293 GAL4-SRC3 luciferase reporter, luminescence | 360,000 tested, 0.17% active | inhibition, % at 3.6 µM | AID 588352 | Q9Y6Q9;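 active = inhibition above a per-campaign cutoff, the mean of all compounds plus 3 SD, cut at about 60% in these data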;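 note: higher means less SRC3-driven luciferase light from the GAL4 reporter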
NCOA2 inhibitor = human SRC2 (NCOA2) inhibition; HEK293 GAL4-SRC2 luciferase reporter, luminescence; inhibition, % at 9 µM; 370,000 tested, 0.17% active; AID 651957;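 active = inhibition above the mean inhibition of all tested compounds plus 3 SD, set per campaign, cut at about 52% in these data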
LRH-1 inv ag = NR5A2 inverse agonism in reporter assay; 360,000 tested, 0.13% active; HEK293T StAR-luciferase reporter, LRH-1 transfected, 24 h; O00482; inhibition, % at 3.6 µM;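 active = inhibition above the mean inhibition of all tested compounds plus 3 SD, cut at about 73% in these data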
SRC1 inh = inhibitors of human steroid receptor coactivator 1 (SRC1); Q15788; HEK293 GAL4-SRC1 luciferase reporter, luminescence; inhibition, % at 3.6 µM; 360,000 tested, 0.12% active; AID 588354;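 active = inhibition above the campaign mean plus 3 SD, with each screening campaign given its own cutoff, cut at about 60% in these data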
COUP-TFII inh = NR2F2 (human) inhibition, primary screen; HEK293T NGFI-A luciferase reporter, luminescence; AID 686940; 370,000 tested, 0.7% active; inhibition, % at 8.6 µM; P24468;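 active = inhibition above a per-plate cutoff, mean inhibition of test wells between control levels plus 3 SD, cut at about 38% in these data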;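 note: cells cotransfected with COUP-TFII expression vector driving the NGFI-A reporter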
VP16 Luc counter = counter-screen for COUP-TFII antagonists: inhibitors of VP16; AID 687007; 2,500 tested, 25% active; shares compounds with COUP-TFII inh; HEK293 Gal4-VP16 luciferase reporter, luminescence; inhibition, % at 8.5 µM; in the data active = inhibition above about 13%
NR2F2 inh conf = COUP-TFII (NR2F2) inhibition, confirmation assay; shares compounds with COUP-TFII inh; HEK293 NGFI-A luciferase reporter, luminescence; inhibition, % at 8.5 µM; 2,500 tested, 45% active; AID 687008;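 active = mean inhibition over three repeats above a set limit taken from the earlier primary screen, cut at about 38% in these data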
A number is an active result. Only some compounds are listed: those with a hit (about 0.84% of all), similar ones and a draw of the others.

C[C@@H]1OC(C2CCCCC2)N(C)[C@H]2C[C@H]3c4[nH]c5c(-c6ccccc6)cccc5c4CCN3C(=O)[C@@H]12 (some centres undefined) was read as NCOA2 inhibitor inactive and COUP-TFII inh inactive.
`COc1ccc(NS(=O)(=O)c2ccc(NC(=O)c3ccc(CN4CCOCC4)cc3)cc2)cc1` gave NCOA3 inh inactive, NCOA2 inhibitor inactive, LRH-1 inv ag inactive, SRC1 inh inactive, COUP-TFII inh 64, VP16 Luc counter inactive and NR2F2 inh conf 52.
For CCN(C(=O)CCc1cn(CC)c2ccccc12)c1ccc(Oc2cccnc2)cc1 the results were NCOA2 inhibitor inactive and COUP-TFII inh inactive.
COc1ccc2cc3c(N)nn(C(=O)Cc4c[nH]c5ccccc45)c3nc2c1 was read as NCOA3 inh inactive, NCOA2 inhibitor 56.3, LRH-1 inv ag inactive, SRC1 inh 79.0, COUP-TFII inh 41.6, VP16 Luc counter 23.9 and NR2F2 inh conf inactive.
For O=C(c1cccc(Br)c1)N1CCC(Oc2cccnc2)CC1 the results were NCOA2 inhibitor inactive and COUP-TFII inh inactive.
For CCC(=O)N1CCc2cc(Br)c(S(=O)(=O)NC3CCN(Cc4ccccc4)CC3)cc21 the results were NCOA2 inhibitor inactive and COUP-TFII inh inactive.
For COc1ccc(N2CCN(C(=O)CCCCCn3c(=S)[nH]c4cc5c(cc4c3=O)OCO5)CC2)cc1 the results were NCOA3 inh inactive, LRH-1 inv ag inactive and SRC1 inh inactive.
For CCC1Sc2ccc(S(=O)(=O)Nc3ccc(OC)c(OC)c3)cc2NC1=O (centres undefined) the results were NCOA3 inh inactive, NCOA2 inhibitor inactive, LRH-1 inv ag inactive, SRC1 inh inactive, COUP-TFII inh 52, VP16 Luc counter inactive and NR2F2 inh conf inactive.
Screening Nc1nc2c(ncn2[C@@H]2O[C@H](C(=O)NCC(c3ccccc3)c3ccccc3)[C@@H](O)[C@H]2O)c(=O)[nH]1 returned NCOA2 inhibitor inactive and COUP-TFII inh inactive.
For Cc1nn(-c2ccccc2)c(C)c1C(=O)OC(C)C(=O)NC1CCCCC1 (centres undefined) the results were NCOA3 inh inactive, NCOA2 inhibitor inactive, LRH-1 inv ag inactive, SRC1 inh inactive, COUP-TFII inh 59.0, VP16 Luc counter inactive and NR2F2 inh conf inactive.
For COc1ccc(-c2ccc3oc(-c4ccc(OC)cc4)c(C#CCO)c3c2)cc1 the results were NCOA3 inh inactive, NCOA2 inhibitor inactive, LRH-1 inv ag inactive, SRC1 inh inactive, COUP-TFII inh 45, VP16 Luc counter inactive and NR2F2 inh conf 70.
Screening COc1ccc2nc(NC(=O)C3CCN(S(=O)(=O)c4cccc5nsnc45)CC3)sc2c1 returned NCOA3 inh inactive, NCOA2 inhibitor inactive, LRH-1 inv ag inactive, SRC1 inh inactive, COUP-TFII inh 78, VP16 Luc counter inactive and NR2F2 inh conf 51.
`COCCOC1CCN(C(=O)c2cc(COc3ccc(-n4cncn4)cc3)on2)CC1` gave NCOA3 inh inactive, NCOA2 inhibitor inactive, LRH-1 inv ag inactive, SRC1 inh inactive and COUP-TFII inh inactive.
For COC(=O)c1cc2c(c3c4cc(F)ccc4n(S(=O)(=O)c4cccc(C)c4)c13)C(=O)N(Cc1ccccc1OC)C2 the results were NCOA2 inhibitor inactive and COUP-TFII inh inactive.
For Cc1ccc(OCCN2CCN(C(=O)CCC(=O)Nc3nnc(C(C)C)s3)CC2)cc1 the results were NCOA3 inh inactive, NCOA2 inhibitor inactive, LRH-1 inv ag inactive, SRC1 inh inactive, COUP-TFII inh 41.3, VP16 Luc counter inactive and NR2F2 inh conf inactive.
`Cc1cc(C)cc(-n2ncc3c2CCCC3NC(=O)C2(C(N)=O)CC2)c1` (centres undefined) gave NCOA3 inh inactive, NCOA2 inhibitor inactive, LRH-1 inv ag inactive, SRC1 inh inactive and COUP-TFII inh inactive.
`CC(=O)CC[C@@H]1CC[C@]2(CCCN(C(=O)c3ccco3)C2)O1` gave NCOA2 inhibitor inactive and COUP-TFII inh inactive.
COc1cc(CC(=O)OCC(=O)Nc2sccc2C(N)=O)cc(OC)c1OC was read as NCOA3 inh inactive, NCOA2 inhibitor inactive, LRH-1 inv ag inactive, SRC1 inh inactive, COUP-TFII inh 43, VP16 Luc counter inactive and NR2F2 inh conf inactive.
Screening O=C(c1cc(COc2ccc(F)cc2Cl)on1)N1CCC(c2ccncc2)CC1 returned NCOA3 inh inactive, NCOA2 inhibitor inactive, LRH-1 inv ag inactive, SRC1 inh inactive, COUP-TFII inh 39.0, VP16 Luc counter inactive and NR2F2 inh conf inactive.
CN(CCCC(=O)Nc1ccncc1)S(=O)(=O)c1ccc(Cl)cc1 was read as NCOA3 inh inactive, NCOA2 inhibitor inactive, LRH-1 inv ag inactive, SRC1 inh inactive, COUP-TFII inh 52, VP16 Luc counter inactive and NR2F2 inh conf inactive.
Screening Clc1cccc(CNc2nc(-c3ccccn3)nnc2-c2ccccc2)c1 returned COUP-TFII inh 38, VP16 Luc counter inactive and NR2F2 inh conf inactive.
Screening CCOC(=O)[C@@]12CCCC3=C1N(CCC3)C(=O)[C@H]2CC(=O)N1CCOCC1 returned NCOA2 inhibitor inactive and COUP-TFII inh inactive.
For COc1cccc(CNc2nc3cc(-c4ccsc4)sc3c(=O)n2C)c1OC the results were NCOA3 inh inactive, NCOA2 inhibitor inactive, LRH-1 inv ag inactive, SRC1 inh inactive, COUP-TFII inh 66.5, VP16 Luc counter inactive and NR2F2 inh conf 46.0.
Cc1c(/C(O)=C2/C(=O)C(=O)N(CCN3CCOCC3)C2c2ccccn2)cnn1-c1ccccc1 (centres undefined) was read as NCOA3 inh 85.1, NCOA2 inhibitor 79.7, LRH-1 inv ag 82.7, SRC1 inh 83.6, COUP-TFII inh 99.8, VP16 Luc counter 30.9 and NR2F2 inh conf 39.3.
CCNS(=O)(=O)c1ccc(CCC(=O)N2CCN(c3ccccc3)CC2)cc1 was read as NCOA3 inh inactive, NCOA2 inhibitor inactive, LRH-1 inv ag inactive, SRC1 inh inactive, COUP-TFII inh 43, VP16 Luc counter inactive and NR2F2 inh conf inactive.
Screening Cc1ccc(NC(=O)CSc2nnc(-c3ccccc3F)n2-c2ccccc2)c(C)c1 returned NCOA2 inhibitor inactive and COUP-TFII inh inactive.
`O=S1(=O)CC2c3ccccc3CCN2CN1Cc1ccccc1` (centres undefined) gave NCOA2 inhibitor inactive and COUP-TFII inh inactive.
COc1ccc(-c2nnc(SCC(=O)NN=C/C=C\c3ccco3)n2-c2ccc(OC)cc2)cc1 was read as NCOA2 inhibitor inactive and COUP-TFII inh inactive.
Screening Cc1nc(NC(=O)C(C)(C)C)sc1-c1nc(N)sc1-n1cc(-c2ccccc2)nn1 returned NCOA2 inhibitor inactive, LRH-1 inv ag inactive and COUP-TFII inh inactive.
Screening COc1ccc(/C=C2/SC(=S)N(CCC(=O)O)C2=O)cc1 returned NCOA3 inh inactive, NCOA2 inhibitor 84, LRH-1 inv ag inactive, SRC1 inh inactive, COUP-TFII inh 46, VP16 Luc counter inactive and NR2F2 inh conf 56.

Bioassay records as filed in PubChem BioAssay.
